Molecules are shown by their SMILES. Among all 2,100 compounds or so, about 260 (12%) were called active. Not shown: some 58% with an inconclusive outcome. Calls follow the shape of the dose curve; as a rule, active = well fitted cell-killing curve with a large enough effect; inconclusive = small, poorly fitted or top-dose-only effect, or effect the other way; inactive = flat fitted curve, though single readings scatter. The list shows a part of the results. Entries that show only a call come without a potency.

Experimental findings from PubChem BioAssay AID1745850 (National Center for Advancing Translational Sciences (NCATS), 2022) are described below.
Potency is read from the fitted curve at half-maximal effect.

A short description of the assay: Viability Counterscreen for Confirmatory qHTS for Inhibitors of ATXN expression. Also: nearly all actives have a fitted effect of over 50% in size. The following applies: HEK-293 ATXN2-luc cells viability, CellTiter-Fluor, 24 h. The method, boiled down:
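Cells with an ATXN2-luciferase reporter were dosed in a dilution series for 24 h at 37 degrees C. Viability was read first with Gly-Phe-AFC at 25 uM final (fluorescence, ex 405/em 540), then SteadyGlo luminescence. Medium-only wells defined 100% inhibition.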
A general note: The purpose of a counterscreen is to sort out artefacts and off-target activity.
Take `CC(=O)c1ccc(N2CCc3ccccc3C2)c([N+](=O)[O-])c1`: the Potency result was “inactive”.

On to `O=S(=O)([N-]c1nc2ccccc2nc1-[n+]1ccc(Cc2ccccc2)cc1)c1ccc(Br)s1`, for which the Potency is 7.94 µM (active).

Take `COc1ccc(Nc2oc(COc3ccccc3OC)nc2C#N)cc1`: the Potency result was “inactive”.

`COc1ccc(C(NC(C)=O)c2cc(Cl)c3cccnc3c2O)cc1` (stereo unspecified): the Potency was 8.91 µM (active).

For the compound `COc1ccc2c(c1)[nH]c1c(=O)n(/N=C/C3C(C)C=C(C)CC3C)c(=O)[nH]c12` (stereo unspecified), the Potency is 20 µM (active).

Consider `O=C(Nc1ccc(Cl)c(Cl)c1)Nc1nnc(CSc2ccccc2)s1`, for which the Potency is 2.51 µM (active).

Consider `CCOC(=O)c1c(SCCN2CCCC2)n(-c2ccccc2)c(=S)n(-c2ccccc2)c1=O`, for which the Potency is 2.51 µM (active).

Regarding `COC(=O)c1c(NC(=O)c2ccc([N+](=O)[O-])o2)sc2c1CCN(C(C)C)C2`, the Potency is 28.2 µM (active).

In the case of `C/C(=N\NC(=O)CSCc1ccc([N+](=O)[O-])cc1)c1ccccc1O`, the Potency result is “inactive”.

As to `CC(=O)c1ccc(C(=O)Nc2nnc(-c3ccc(Cl)cc3)o2)cc1`, the Potency entry was “inactive”.

As for `Cc1ccc(C(=O)NC(C)CCc2ccccc2)cc1S(=O)(=O)N1CCOCC1` (stereo unspecified), the Potency result is “inactive”.

`Cc1cc(NC(=O)CSc2nccn2-c2cccc(C)c2C)no1`: the Potency result was “inactive”.

Take `CC1CCCN(c2ncnc3c2cnn3-c2ccc(Cl)cc2)C1` (stereo unspecified): the Potency entry is “inactive”.

Regarding `COc1ccc(OCc2cccc(C(=O)Nn3cc([N+](=O)[O-])cn3)c2)cc1`, the Potency result was “inactive”.

Take `Cc1cc(=O)oc2c1c(C)nn2-c1cccc(Cl)c1`: the Potency result is “inactive”.

Regarding `Cn1c(-[n+]2c(-c3ccccc3)cc(-c3ccccc3)cc2-c2ccccc2)nc2c([N+](=O)[O-])cccc21`, the Potency entry was “inactive”.

Regarding `O=C(CC1Sc2ccccc2NC1=O)NNc1cccc(Cl)c1Cl` (stereo unspecified), the Potency entry was “inactive”.

Consider `Cc1ccc(Cc2cnc(NC(=O)/C(C#N)=C/c3ccc(-c4cccc([N+](=O)[O-])c4)o3)s2)cc1`, for which the Potency is 22.4 µM (active).

In the case of `CCCCn1c(SCC(=O)Nc2cc(C(F)(F)F)cc(C(F)(F)F)c2)nnc1C(CC)N(C)C` (stereo unspecified), the Potency result is “inactive”.

As for `Cc1onc(-c2c(F)cccc2Cl)c1C(=O)Nc1nnc(C(F)(F)F)s1`, the Potency entry is “inactive”.

With `CCOC(=O)c1c(NC(=O)COC(=O)CNC(=O)c2ccco2)sc(C)c1C`, the Potency entry was “inactive”.

As to `CCN(Cc1ccccc1)S(=O)(=O)c1ccc(C(=O)Nc2nnc(C3CC3)o2)cc1`, the Potency result was “inactive”.

On to `Cc1nc(-c2ccc(Cl)cc2)sc1C(=O)NN`, for which the Potency entry is “inactive”.

Consider `COc1ccc(O)c(/C=N/NC(=O)c2ccc(OCc3cccc(Br)c3)cc2)c1`, for which the Potency result was “inactive”.

On to `CC1=CC(C)(C)N2C(=O)C3(SCC(=O)N3c3ccc(F)cc3)c3cc(C)cc1c32` (stereo unspecified), for which the Potency entry was “inactive”.

`COC(=O)c1c(NC(=O)/C=C/C(=O)O)sc(C)c1-c1ccc(C(C)C)cc1`: the Potency was 28.2 µM (active).

Turning to `CCN(CC)S(=O)(=O)c1ccc(C)c(NC(=S)N2CCN(c3ccccn3)CC2)c1`, the Potency result was “inactive”.

Take `CCc1ccc(OCC(=O)N/N=C(\C)c2ccc(O)cc2O)cc1`: the Potency result was “inactive”.

Take `O=C(C1CC(=O)N(c2ccc3c(c2)OCCO3)C1)N1CCN(c2ccccc2)CC1` (stereo unspecified): the Potency entry is “inactive”.

For `O=C(NCC1CCCO1)c1cccc(Oc2ccc([N+](=O)[O-])cc2Cl)c1` (stereo unspecified), the Potency result is “inactive”.

For the compound `Cc1ccc(C(=O)N(C)CC(=O)Nc2ccc(Cl)c(C(F)(F)F)c2)cc1S(=O)(=O)N1CCCCC1`, the Potency is 25.1 µM (active).

With `Cc1ccc(N=Nc2ccc(O)c3ncccc23)cc1`, the Potency is 10 µM (active).

As to `COCCNc1nc(-c2cc(C)n(CCc3ccc(OC)cc3)c2C)cs1`, the Potency entry is “inactive”.

Take `COC(=O)c1ccc(/C=C2/SC(=S)N(CCCC(=O)Nc3ccccn3)C2=O)cc1`: the Potency is 28.2 µM (active).

For `COc1cc(C#Cc2c(-c3cncn3C)n(C)c3ccc(-c4cnc(OC)nc4)cc23)cc(OC)c1`, the Potency entry was “inactive”.

Take `O=C(N/N=C\c1c(O)ccc2ccccc12)c1ccc(Cn2cccn2)o1`: the Potency entry is “inactive”.

Consider `Cn1c2c(c(=O)n(C)c1=O)C(C(F)(F)F)(C(F)(F)F)N=C(CCC1CCCCC1)N2`, for which the Potency is 20 µM (active).

In the case of `O=c1c2ccccc2sc2c(CO)ccc(NCCN3CCCCC3)c12`, the Potency was 22.4 µM (active).

Take `O=C(N/N=C/c1cc(Br)cc(Br)c1O)c1cccc(N2CCCC2=O)c1`: the Potency entry was “inactive”.

With `C=CCn1cnc2c(c1=O)c1nc3ccccc3nc1n2/N=C/c1cc(OC)c(OC)c(OC)c1`, the Potency is 20 µM (active).

Turning to `CCCCCn1c(=O)c2ccccc2n2c(CCl)nnc12`, the Potency was 25.1 µM (active).

In the case of `Cc1ccc(S(=O)(=O)c2nc(S(C)(=O)=O)sc2N2CCCCC2C)cc1` (stereo unspecified), the Potency entry is “inactive”.

On to `CCCC(=O)NC(c1ccc(C(C)C)cc1)c1ccc2cccnc2c1O` (stereo unspecified), for which the Potency entry is “inactive”.

In the case of `CCc1noc(C)c1C(=O)N1CCSC1=Nc1cccc(Cl)c1C`, the Potency result is “inactive”.

On to `CCOc1ccc(/C=N/NC(=O)C(O)c2ccccc2)c(O)c1` (stereo unspecified), for which the Potency entry was “inactive”.

Consider `C/C(=N\NC(=O)c1cccc2ccccc12)c1ccccn1`, for which the Potency was 6.31 µM (active).

`O=C(NNCc1ccccc1)c1ccccc1`: the Potency result was “inactive”.

Turning to `Cc1cccc(/C=C/C(=O)c2ccc([N+](=O)[O-])o2)c1`, the Potency is 3.55 µM (active).

With `CCc1ccc(NC(=O)C2CCN(S(=O)(=O)c3ccc4c(c3)CC(C)N4C(C)=O)CC2)cc1` (stereo unspecified), the Potency result was “inactive”.

Turning to `CCOc1ccccc1C(=O)Nc1ccc2nc(N3CCN(c4ncccn4)CC3)cc(C)c2c1`, the Potency was 11.2 µM (active).

With `COc1cc(N)ccc1Nc1c2ccccc2nc2ccccc12`, the Potency was 31.6 µM (active).

`O=c1cc(C(F)(F)F)[nH]c2ccc(C(F)(F)F)cc12`: the Potency result is “inactive”.

On to `CCCCC(=O)N(CCOC)c1nnc(-c2ccccc2C)s1`, for which the Potency entry is “inactive”.

As for `CC(NC(=O)Nc1cccc([N+](=O)[O-])c1)c1ccc2c(c1)OCO2` (stereo unspecified), the Potency entry is “inactive”.

`COc1ccc2nc(C)c3c(c2c1)OC(C(C)(Cl)Br)C3` (stereo unspecified): the Potency result was “inactive”.

Regarding `CC(C)Cn1c(/C=N/Nc2nc3ccccc3[nH]2)nc2ccccc21`, the Potency was 11.2 µM (active).

Regarding `Cc1ccccc1SCC(=O)N1CCN(c2ccc(C(F)(F)F)cn2)CC1`, the Potency result is “inactive”.

Regarding `N#Cc1c(Oc2ccc3ccccc3c2)sc(C(=O)c2ccccc2)c1N`, the Potency entry was “inactive”.

Consider `COc1ccc(CCCNC(=O)C2Cc3c(-c4cccc(NC(C)=O)c4)ccnc3O2)cc1` (stereo unspecified), for which the Potency result was “inactive”.

Regarding `Cc1cc2c(N=O)c(NO)ccc2[nH]1`, the Potency is 12.6 µM (active).

Consider `CCn1cc(C(=O)NCc2cccc(F)c2)c(=O)c2cc(F)c(N3CCN(C(=O)c4ccco4)CC3)cc21`, for which the Potency is 22.4 µM (active).

As to `CN1Cc2c(N3CCOCC3)nc3sc(C(=O)c4ccccc4)c(N)c3c2CC1(C)C`, the Potency result is “inactive”.

As to `COc1ccc(CC(N)c2csc(Nc3ccc(C(=O)c4ccccc4)cc3)n2)cc1` (stereo unspecified), the Potency entry is “inactive”.

On to `O=C(CSc1nnc(-c2ccccc2)o1)Nc1ccccc1F`, for which the Potency result is “inactive”.

In the case of `CCc1cc[n+](C2=C([O-])c3ccccc3C(=O)/C2=N\S(=O)(=O)c2cccs2)cc1`, the Potency is 17.8 µM (active).

Turning to `CCc1nc2ccc(C(=O)N(C)Cc3ccccc3)cn2c1N(C)Cc1ccc(OC)cc1`, the Potency result is “inactive”.

Take `CN(C)CCNc1ncnc2c1sc1nc(N3CCOCC3)c3c(c12)CC(C)(C)SC3`: the Potency is 22.4 µM (active).

In the case of `Cc1cc(N/N=C/c2ccccc2[N+](=O)[O-])nc(-n2nc(C)cc2C)n1`, the Potency was 12.6 µM (active).

With `COC(=O)c1ccc(C(=O)Nc2cc(Cl)ccc2Cl)cc1NC(=O)c1ccc(N(C)C)cc1`, the Potency entry was “inactive”.

On to `CC(C)(C)NCC(=Cc1ccccc1)C(=O)c1ccccc1`, for which the Potency is 3.55 µM (active).

Regarding `CC1CCCN(S(=O)(=O)c2ccc(C(=O)Nc3nnc(-c4ccccc4Cl)o3)cc2)C1` (stereo unspecified), the Potency result is “inactive”.

Turning to `CC(=O)C(C(C)=O)c1c(Cl)c(O)c(O)c2c(C(=O)c3ccccc3)coc12`, the Potency is 12.6 µM (active).

Regarding `CCCCCCc1cc2cc(C(=O)Nc3ccccc3)c(=O)oc2cc1O`, the Potency entry is “inactive”.

With `O=C(/C=C/c1ccccc1)c1cc(Br)ccc(=O)c1O`, the Potency is 22.4 µM (active).

As to `COc1ccc(N2CCN(c3cc(C)nc4ccc(OC)cc34)CC2)cc1`, the Potency entry was “inactive”.

Take `Cc1ccc(NC(=O)COc2ccc(/C=C3/SC(=Nc4ccccc4)N(Cc4cccnc4)C3=O)cc2)cc1`: the Potency was 20 µM (active).

`CCn1c(CCC(=O)Nc2nc3c(s2)CCCC3)nc2cc(S(=O)(=O)N(C)C)ccc21`: the Potency entry is “inactive”.

As for `CCOC(=O)N1CCN(c2ccnc3cc(Cl)ccc23)CC1`, the Potency result was “inactive”.

With `Cc1ccnc(NC(=O)CCCc2c[nH]c3ccccc23)c1`, the Potency entry is “inactive”.

In the case of `Cc1ccc2nc3cc([N+](=O)[O-])cc([N+](=O)[O-])c3cc2c1`, the Potency is 17.8 µM (active).

Turning to `CC1CCN(Cc2c(C(=O)N/N=C/c3cc(Cl)ccc3O)nnn2-c2nonc2N)CC1`, the Potency result was “inactive”.

For `O=C(Nc1cccc(S(=O)(=O)N2CCOCC2)c1)c1ccc2c(=O)n3c(nc2c1)CCCCC3`, the Potency result was “inactive”.

`COc1ccc(N=Cc2cc3c(cc2O)OC(N)=C(C#N)C3c2ccccc2)cc1` (stereo unspecified): the Potency result is “inactive”.

In the case of `Nn1cnnc1N/N=C/c1cc(Br)cc(Br)c1O`, the Potency result was “inactive”.

With `CC(C)CCNC(=O)COc1cccc2c1OC(C)(C)C2`, the Potency result was “inactive”.

With `Nc1ccc(OC(=O)Nc2ccc(O)cc2)cc1`, the Potency result was “inactive”.

On to `CC1CC(C)CN(CCCNC(=O)c2cc3c(s2)-c2ccccc2OC3)C1` (stereo unspecified), for which the Potency entry is “inactive”.

In the case of `NS(=O)(=O)c1ccc(N2N=C(c3ccc(Br)cc3)CC2c2ccc(F)cc2)cc1` (stereo unspecified), the Potency entry is “inactive”.

On to `CC(C)C(=O)Nc1ccc(C(=O)N/N=C/c2cc(Br)cc(Br)c2O)cc1`, for which the Potency is 28.2 µM (active).

On to `CC(=O)Nc1ccc(CNc2nc(NC(C)C)nc3cc(-c4ccccc4)sc23)cc1`, for which the Potency was 25.1 µM (active).

For the compound `C=CCc1cccc(/C=N/NC(=O)CNc2ccccc2)c1O`, the Potency result was “inactive”.

For the compound `Cc1cc(C2=NNC(=NC3CC3)SC2)c(C)n1-c1ccccc1F`, the Potency result was “inactive”.

For the compound `Clc1c(Cl)c(Cl)c2n[nH]nc2c1Cl`, the Potency result is “inactive”.

Turning to `COc1ccccc1CNc1nc(NC(C)C)nc2cc(-c3ccccc3)sc12`, the Potency was 28.2 µM (active).

For `Cc1ccc2nc(NC(=O)CSCC(=O)OCC(=O)c3ccc(Br)cc3)sc2c1`, the Potency entry was “inactive”.

In the case of `Cc1ccc(-c2cc(C(=O)NCCCN3CCOCC3)no2)cc1`, the Potency result was “inactive”.
